An excerpt weighted towards active compounds, which were near 12% of everything screened.
HP1b chromo inh: HP1-beta chromodomain-methylated histone interaction inhibition. 390,000 compounds, 0.56% hits. Potency, µM (highest dose often 114 µM), inactives show top-dose activity change, negative = inhibition, hits mostly inhibitors. AlphaScreen HP1-beta / biotin-H3K9me3 peptide binding; note: nearly all actives have a fitted effect of over 70% in size
Target sequence (P83916 whole entry, looked up): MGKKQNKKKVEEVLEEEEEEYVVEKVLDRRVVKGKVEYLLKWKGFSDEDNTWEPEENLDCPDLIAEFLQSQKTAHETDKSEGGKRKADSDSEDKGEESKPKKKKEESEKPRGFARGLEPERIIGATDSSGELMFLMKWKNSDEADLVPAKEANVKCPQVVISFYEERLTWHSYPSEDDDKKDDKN
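Compound inhibition of the preformed complex between 50 nM HP1-beta and 50 nM biotinylated H3K9me3 peptide was read by AlphaScreen. Buffer was PBS pH 7.4 with 0.01% Tween-20. Incubations ran 30 min at room temperature, with 10 ug/mL donor/acceptor beads.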
BAZ2B inh: BAZ2B (human) inhibition. AlphaScreen BAZ2B-H3K14Ac peptide displacement. AID 504333. Potency, µM (top dose mostly 114 µM), without a hit: top-dose activity change, negative = inhibition, actives largely listed as inhibitors. 360,000 compounds, 4.4% hits. Q9UIF8; note: % is set by controls: 0 for no effect and ±100 for the full control effect; nearly all actives have a fitted effect of over 60% in size
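AlphaScreen luminescence quantifies BAZ2B engagement of H3K14Ac peptide; the protein and biotinylated peptide are both at 50 nM final, buffer PBS pH 7.4 with 0.01% Tween-20, all steps at room temperature.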
G9a inh: blocks human histone lysine methyltransferase G9a | 350,000 compounds, 8.8% hits | G9a H3K9 monomethylation, AlphaScreen, 2 h | Potency, µM (titrated, usually from 102 µM), without a hit: at the top dose activity, negative = inhibition, usual class: inhibitors | Q96KQ7; note: % is set by controls: 0 for no effect and ±100 for the full control effect; nearly all actives have a fitted effect of over 75% in size
Target sequence (Q96KQ7 913-1193 limits assumed): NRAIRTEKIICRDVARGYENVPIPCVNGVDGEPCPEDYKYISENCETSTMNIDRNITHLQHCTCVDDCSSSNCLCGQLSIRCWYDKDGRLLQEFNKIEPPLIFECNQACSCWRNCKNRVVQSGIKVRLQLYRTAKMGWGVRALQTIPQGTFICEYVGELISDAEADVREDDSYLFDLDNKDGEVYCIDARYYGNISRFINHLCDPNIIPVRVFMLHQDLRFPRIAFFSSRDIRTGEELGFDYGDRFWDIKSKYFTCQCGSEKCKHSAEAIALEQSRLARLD
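Methyltransferase reactions run at room temperature for 2 h (20 nM enzyme, 500 nM biotin-H3K9 peptide, 20 uM SAM) after a 15 min compound preincubation; product detected by AlphaScreen beads and anti-H3K9me1 antibody.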
Sfp inh: inhibitors of Bacillus subtilis Sfp phosphopantetheinyl transferase; Q9F4F7; Biochemical Sfp PPTase activity, qHTS; Potency, µM, for inactives: largest response in the series, negative = inhibition, hits mostly inhibitors; 310,000 compounds, 3.5% hits; AID 1490;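 note: the enzyme is Sfp with the accession as filed and its product quenches rhodamine fluorescence; 0% = enzyme reaction without inhibitor and -100% = no enzyme wells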
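Buffer: 50 mM Hepes-Na pH 7.6, 10 mM MgCl2, 0.01% Nonidet P-40, 0.01% BSA. Enzyme 15 nM, pre-exposed to compound 15 min; substrates then added and fluorescence change tracked over 30 min.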
JMJD2A Tudor: JMJD2A Tudor domain (human) inhibition; AlphaScreen JMJD2A-Tudor / H3K4me3 peptide binding; O75164; 390,000 compounds, 4.4% hits; AID 504339; Potency, µM (titrated, usually from 114 µM), for inactives: top-dose activity change, negative = inhibition, usual class: inhibitors; note: % is set by controls: 0 for no effect and ±100 for the full control effect; nearly all actives have a fitted effect of over 50% in size
L3MBTL1 block: inhibitors of human L3MBTL1. Q9Y468. AlphaScreen L3MBTL1–H3K9me1 peptide binding. Potency, µM (titrated, usually from 57.1 µM), for the others: top-dose activity, negative = inhibition, hits mostly inhibitors. 230,000 compounds, 0.66% hits; note: % is set by controls: 0 for no effect and ±100 for the full control effect; nearly all actives have a fitted effect of over 60% in size
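Read-out is AlphaScreen signal from streptavidin donor and nickel chelate acceptor beads (10 ug/mL final each) bridging L3MBTL1 (50 nM) and biotinylated K9-monomethylated H3(1-15) peptide (75 nM), after 30 min compound exposure at room temperature.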
The depositor's hits bear a star; u = inconclusive; x = no result shown; ! = not active in a repeat; [ ] = dose if it differs, or a comment. Calls come from the whole dose curve; as a rule, active = well fitted curve in the direction sought with a large enough effect; inconclusive = small, poorly fitted or top-dose-only effect, or another doubt; inactive = no such curve, though single readings can be large; an effect the other way counts as inactive or inconclusive. Potency is the fitted concentration of half-maximal effect.

SMILES	HP1b chromo inh	BAZ2B inh	G9a inh	Sfp inh	JMJD2A Tudor	L3MBTL1 block
CC(=O)c1ccc2c(c1)C1C(Cl)C(Sc3ccccc3[N+](=O)[O-])CC1C(C(=O)O)N2 (configuration not stated)	u	10µM*	7.9µM*	56µM*	35µM*	4µM*
CN1C(=O)COc2c(C(=O)N[C@@H]3CN4CCC3CC4)cc(Cl)cc21	x	x	x	-9%	x	x
O=[N+]([O-])c1ccc(-c2ccc(C=Nc3cccc4ccccc34)o2)cc1	u	40µM*	6.3µM*	9%	16µM*	-27%
C=C(C)[C@]12C[C@@H](C)[C@@]34O[C@](Cc5ccccc5)(O[C@@H]1[C@@H]3C=C(COC(=O)Cc1ccc(O)c(OC)c1)C[C@]1(O)C(=O)C(C)=C[C@@H]41)O2	x	x	u	22%	x	x
Cc1o[nH]c(=O)c1CC(N)C(=O)O (configuration not stated)	x	x	21µM*!	x	x	x
CCCCn1c(O)c(C(C)=Nc2ccc(C(=O)O)cc2)c(=O)[nH]c1=O	21%	u	45µM*	-3%	u	9%
c1cnc(N2CCC3(CCNCC3)CC2)nc1	x	x	-4%[12.7 µM]	u	x	x
O=C1NC(=O)C(=Cc2cc([N+](=O)[O-])ccc2N2CCCCC2)C(=O)N1	24%	-12%	10%[59 µM]	16%	-20%	x
CCOc1c(Cl)cc(CNCCc2c[nH]c3ccccc23)cc1OC	0%	u	u	56µM*	u	-20%
Cc1ccc2occ(CN3CC4CC(C3)c3cccc(=O)n3C4)c(=O)c2c1 (configuration not stated)	16%	11%	10%	2%	1%	2%
c1cc2c(c(N3CCNCC3)c1)OCCO2	x	x	16%[59 µM]	19%	x	x
Cc1ccc(N2C(=O)/C(=C/N3CCN(C(=O)c4ccco4)CC3)C(=O)NC2=S)cc1C	5%	-31%	54%[12.7 µM]	45µM*	-14%	3%
CC(CCC(=O)O)C1CCC2C3C(=O)C[C@@H]4CC(=O)CC[C@@]4(C)C3CC(=O)[C@]12C (some centres not stated)	x	x	0%[59 µM]	7%	x	x
Cc1o[nH]c(=O)c1C[C@H](N)C(=O)O	x	x	x	79µM*!	x	x
Cc1ccc2[nH]c3c(c2c1)CN(C(=O)CN1C[C@H]2C[C@@H](C1)c1cccc(=O)n1C2)CC3	58%	-27%	50µM*	8%	-25%	2%
O=c1oc2ccccc2c(O)c1Cc1c(O)c2ccccc2oc1=O	x	x	25%[21.5 µM]	-8%	x	x
COc1ccc(-c2n[nH]c(=S)n2-c2ccc3c(c2)OCCO3)cc1OC	8%	-10%	x	u	3.2µM*	6%
COc1ccc(C(=O)O)cc1OC	20%	x	-58%[2.33 µM]	5%	-7%	x
Cc1cc(OCc2nn[nH]n2)c2c3c(c(=O)oc2c1)CCC3	37%	6%	-26%	17%	-27%	3%
O=C(C(=O)N1CCc2ccccc2C1)c1cn(CC(=O)N2CCCCC2)c2ccccc12	38%	-4%	40µM*	-12%	-21%	-8%
CC(C)[C@@H]1CN[C@H](C(=O)O)[C@@H]1CC(=O)O	x	x	x	-38%	x	x
C(#CCN1CCOCC1)COC/C=C/c1ccccc1	2%	1%	45µM*	-1%	-15%	4%
C[N+](C)(C)CCOC(=O)C(O)(c1ccccc1)c1ccccc1	x	x	u	7%	x	x
O=C1NC(=S)NC(=O)C1Cc1ccccc1	u	x	x	x	89µM*	x
COc1ccc(CCNCC2CCCO2)cc1 (configuration not stated)	u	u	x	16%	28µM*	2%
SMILES	HP1b chromo inh	BAZ2B inh	G9a inh	Sfp inh	JMJD2A Tudor	L3MBTL1 block
CC1CN(c2ccc([N+](=O)[O-])cc2Cl)CCN1 (configuration not stated)	20%	-11%	40µM*	-23%	-14%	x
COc1ccc(CCNCc2ccc(F)cc2)cc1OC	29%	13%	77%[59 µM]	1%	-8%	x
CC[C@H](Oc1ccc(Cl)cc1)C(=O)OC1C[C@H]2CC[C@@H](C1)N2C (some centres not stated)	x	x	x	-1%	x	x
C[C@@H]1O[C@@H](O[C@H]2C[C@@H](O)[C@]3(CO)[C@@H]4C(CC[C@]3(O)C2)[C@@]2(O)CC[C@H]([C@@H]3COC(=O)C3)[C@@]2(C)C[C@H]4O)[C@H](O)[C@H](O)[C@H]1O (some centres not stated)	x	x	-7%[59 µM]	x	x	x
NC(=O)CSc1nc2cc(S(=O)(=O)N3CCOCC3)ccc2o1	u	x	x	x	-23%	-9%
Clc1ccc(CC[C@H](Cn2ccnc2)Sc2c(Cl)cccc2Cl)cc1	x	x	-6%[21.5 µM]	u	x	x
Cc1ccc(N2C(=O)NC(=O)/C(=C/c3cnc(-c4ccccc4)nc3)C2=O)cc1C	-16%	-2%	10µM*	u	79µM*	-1%
CN1CCN(C(=S)c2ccc([N+](=O)[O-])cc2)CC1	u	7%	10µM*	13µM*	u	-3%
Cc1cc(C)cc(-n2c(C)cc(/C=C3\C(=O)NC(=O)N(C)C3=O)c2C)c1	30%	1%	0%[59 µM]	-1%	0%[57.1 µM]	-6%
CN(C)c1nc(-c2ccccc2)[n+](C)s1	1%	1%	3.2µM*	18µM*	-18%	-4%
CCOC(=O)C(O)(c1ccc(NC(=S)NC(=O)c2ccc(Cl)cc2Cl)c(C)c1)C(F)(F)F (configuration not stated)	-4%	-9%	10%[59 µM]	-15%	-18%	-4%
Cc1cccc(-n2c(-c3ccco3)nc3ccccc3c2=O)c1C	18%	1%	u	11%	-17%	-4%[2.29 µM]
CCN(CC)S(=O)(=O)c1ccc(NN=C(C#N)C#N)cc1	u	u	u	8%	u	-21%
O[C@@H]1CCCC[C@@H]1N1CCC(c2ccccc2)CC1	x	x	22%[59 µM]	13%	x	x
CCCc1cc2c(n1CCO)C(C)C1CN(C(=O)c3ccccc3)C(C)(C(=O)OC)C21 (configuration not stated)	x	x	x	37%	x	x
Cn1ncc2c(NCc3ccc(F)cc3)ncnc21	68%	1%	-1%[59 µM]	x	-29%	x
O=C1NC(=O)N(c2ccccc2)C(=O)/C1=C\c1ccc2c3c(cccc13)CC2	x	u	7.1µM*	40µM*	x	9%
C[C@H](NC(=O)[C@@H](N)Cc1ccc(O)cc1)C(=O)N[C@@H](Cc1ccccc1)C(=O)NCC(=O)N[C@@H](Cc1ccc(O)cc1)C(=O)N1CCC[C@H]1C(=O)N[C@@H](CO)C(N)=O	x	x	28%[59 µM]	21%	x	x
